Results as given in PubChem BioAssay (NCI).
This is part of a sample that, as a whole, favours compounds with a hit. Of some 83,000 tested, about 20% had one in any assay.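 Values shown are percent growth following 48 h exposure of cells in 96-well plates to a single concentration of compound; below 10 was considered active.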 Unmarked numbers belong to inactive results. Active and inactive are the calls of the source.

Tests used:
Test in all cases: NCI-60 one-dose screen, 48 h (100 = growth as untreated, 0 = no growth, -100 = all killed)
Conditions in all cases: 10 µM unless noted
NCI-H23 lung = tested on: NCI-H23 lung
NCI-H226 lung = tested on: NCI-H226 lung
NCI-H322M lung = tested on: NCI-H322M lung
HOP-62 NSCLC = tested on: HOP-62 NSCLC
NCI-H460 lung = tested on: NCI-H460 lung
HOP-92 NSCLC = tested on: HOP-92 NSCLC
NCI-H522 lung = tested on: NCI-H522 lung
A549/ATCC NSCLC = tested on: A549/ATCC NSCLC
786-0 renal = tested on: 786-0 renal
COLO 205 colon = tested on: COLO 205 colon

SMILES	growth (NCI-H23 lung)	growth (NCI-H226 lung)	growth (NCI-H322M lung)	growth (HOP-62 NSCLC)	growth (NCI-H460 lung)	growth (HOP-92 NSCLC)	growth (NCI-H522 lung)	growth (A549/ATCC NSCLC)	growth (786-0 renal)	growth (COLO 205 colon)
COc1cc(/C=C\C(=O)O)ccc1OCc1ccccc1	100%	80.2%	117%	99%	105%	86.1%	83.6%	82.3%	109%	108%
O=c1c2c(c(=O)n1O)c1c3ccc[nH]c3nc1c1nc3[nH]cccc3c12	86.7%	87.1%	91%	83%	93.1%	80.1%	55%	79.4%	87.5%	94.9%
CCOC(=O)C1=C(CCl)NC(=O)NC1c1ccc2c(c1)OCO2 (stereo not given)	48.3%	88.5%	88.1%	53.8%	76.9%	60.1%	-42.3% (active)	66.1%	43.2%	75.6%
c1ccc2c(-c3c[nH]c4ccccc34)c3c(cc2c1)[nH]c1ccccc13	69.9%	86.2%	83.7%	60.4%	68.9%	83.3%	51.7%	62%	51.9%	83.3%
O=S(=O)(NCCCNc1nccc(-c2c(-c3cccc(O)c3)nc3occn23)n1)c1ccc(Cl)cc1	94.6%	108%	103%	114%	92.5%	96.6%	87.6%	90.5%	102%	27.7%
COc1cc2c(c(OC)c1OC)-c1ccc(NNC(=S)N(Cc3cccc(C[N+](Cc4cccc(CNC56CC7CC(CC(C7)C5)C6)c4)(Cc4cccc(CNC56CC7CC(CC(C7)C5)C6)c4)Cc4cccc(CN(C(=S)NNc5ccc6c(cc5=O)[C@@H](NC(C)=O)CCc5cc(OC)c(OC)c(OC)c5-6)C56CC7CC(CC(C7)C5)C6)c4)c3)C34CC5CC(CC(C5)C3)C4)c(=O)cc1[C@@H](NC(C)=O)CC2 (stereo not given in full)	20.7%	-8.38% (active)	49.6%	48.6%	2.48% (active)	-5.87% (active)	-22.8% (active)	20.9%	11%	-56.9% (active)
COc1cc(C(=O)Nc2cc3c(cc2Oc2cc(C)cc(C)c2)C(=O)N(C)[C@@H](CC(=O)N(C)O)C(=O)N3)c(Br)c(OC)c1OC	-20.4% (active)	-17.2% (active)	-32.5% (active)	-15.7% (active)	-14.7% (active)	-16.4% (active)	-43.1% (active)	-4.48% (active)	-38.5% (active)	-17.9% (active)
COc1ccc(C(=O)CSc2nc(-c3cc(OC)ccc3OC)cc(-c3ccc(Cl)cc3)c2C#N)cc1	44.1%	-2.99% (active)	67.9%	39.9%	25.4%	43.9%	27.6%	56.5%	23.7%	65.2%
COC(=O)C(OC(C)=O)C(OC(C)=O)c1ccc(OC)c(OC)c1 (stereo not given)	96.8%	98.4%	93.4%	98.2%	104%	110%	85.9%	80.1%	101%	123%
CN1CCN(C(=O)[C@]23CCC(C)(C)C[C@H]2C2=CC[C@@H]4[C@@]5(C)C/C(=C/c6ccncc6)C(=O)C(C)(C)[C@@H]5CC[C@@]4(C)[C@]2(C)CC3)CC1	72.4%	68.7%	87.6%	83.1%	33.1%	41%	55.9%	43.8%	67.2%	41.9%
CN(C)CC(O)c1ccc(/C=C/c2ccc(Cl)cc2)cc1 (stereo not given)	33.5%	73.4%	-9.83% (active)	-50.2% (active)	-54.6% (active)	15.5%	-84.4% (active)	-92.3% (active)	13.8%	-46.4% (active)
CCOC(=O)Nc1ccc(-c2ccc3c(c2)NC(=O)/C3=C\c2ccc[nH]2)cc1	47.3%	68%	63.1%	91.9%	37.1%	102%	97.8%	103%	108%	125%
